IEC-6 tox: IEC-6 cytotoxicity, counter-screen for KLF5 inhibitors; AID 1825; inhibition, % at 5 µM; actives 0.78% (n = 290,000); luminescence viability; in the data active means inhibition above about 22%
Ba/F3 V617F tox: reduce viability of Ba/F3 cells dependent on JAK2V617F; Ba/F3 EpoR-JAK2V617F viability, ATP luminescence; inhibition, % at 5.6 µM; actives 1.1% (n = 220,000); AID 1446;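 active means inhibition above the campaign mean plus 3 SD over all tested compounds, cut at about 24% in these data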;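 further: cytokine-independent growth of Ba/F3 cells driven by EpoR plus mutant JAK2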
BaF3 parental: reduces parental Ba/F3 cell viability, JAK2V617F counter-screen; CellTiter-Glo ATP luminescence; inhibition, % at 5.6 µM; actives 1.1% (n = 220,000);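 active means inhibition above a per-campaign cutoff, the mean inhibition of all tested compounds plus 3 SD, cut at about 27% in these data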
KLF5 inhibitor: kruppel-like factor 5 inhibition. DLD-1 KLF5 promoter-luciferase reporter, luminescence. inhibition, % at 5 µM. actives 0.23% (n = 290,000). AID 1700;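 active means inhibition above a per-plate limit of that plate's mean compound inhibition plus 3 SD, cut at about 60% in these data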;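 further: higher means less KLF5 promoter-driven luciferase light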
APP transl inh: APP translation inhibition | inhibition, % at 2 µM | SH-SY5Y APP 5'UTR-luciferase reporter, luminescence | actives 0.82% (n = 190,000);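 active means inhibition above a set limit, derived from the sample mean plus 3 SD, cut at about 45% in these data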
Large screens that a line does not name were inactive. An excerpt weighted towards active compounds, which were near 1.9% of everything screened.

Cc1ccc(C23CC4CC(CC(C(=O)N5CCN(C)CC5)(C4)C2)C3)cc1	none (no result: APP transl inh)
CC(/C=N/NC(=O)c1cc(-c2ccccc2)nc2ccccc12)=C\c1ccco1	APP transl inh 85
CCC/C=N/NC(=O)c1[nH]c2c([N+](=O)[O-])cccc2c1C	APP transl inh 89.4
CC(=O)Nc1ccc(OCC(O)Cn2c(C)nc3ccccc32)cc1 (stereo unspecified)	none
CCOc1ccccc1NC(=O)C(=O)N/N=C/c1cc(Br)ccc1O	APP transl inh 59
Cc1cc([N+](=O)[O-])ccc1-c1ccc(C2Nc3ccccc3C(=O)N2O)o1 (stereo unspecified)	APP transl inh 53.5
CCOc1ccc(-n2c(-c3ccccc3)c[nH]c2=S)cc1	none (no result: Ba/F3 V617F tox, BaF3 parental, APP transl inh)
Cn1c2c(c(=O)[nH]c1=O)C(c1cccc(O)c1)C1=C(N2)c2ccccc2C1=O (stereo unspecified)	Ba/F3 V617F tox 35
Cc1ccc(C(=O)c2cc([N+](=O)[O-])ccc2N2CCOCC2)cc1C	Ba/F3 V617F tox 85, BaF3 parental 76, APP transl inh 93
Clc1ccc(-c2c[n+](Cc3ccc(Cl)cc3Cl)c3n2CCCCC3)cc1	Ba/F3 V617F tox 73.3, BaF3 parental 72.9 (no result: APP transl inh)
CCCCCCCCCCCCCCCC[n+]1ccc(/C=N/O)cc1	Ba/F3 V617F tox 98.1, BaF3 parental 63.5
N#Cc1ccc2[nH]cc(CCO)c2c1	none (no result: Ba/F3 V617F tox, BaF3 parental, APP transl inh)
O=C(NNc1ccnc2cc(Cl)ccc12)C1CCCCC1	Ba/F3 V617F tox 25.2, BaF3 parental 35.5
O=C1N/C(=C/c2ccc(N3CCOCC3)o2)C(=O)N1c1cccc(Cl)c1	APP transl inh 76
CC1CCN(C(=S)Nc2ccc(F)cc2)CC1	none
S=C(Nc1ccccc1)Nc1ccc(OCc2ccc(Cl)cc2Cl)cc1	APP transl inh 70
COc1ccc(N2C(=O)NC(NS(=O)(=O)c3ccc(NC(C)=O)cc3)(C(F)(F)F)C2=O)cc1 (stereo unspecified)	none (no result: Ba/F3 V617F tox, BaF3 parental, APP transl inh)
CCCCCCN1Cc2ccccc2C1	none
Cc1ccc2nc(NC3=NCN(Cc4ccc5c(c4)OCO5)CN3)nc(C)c2c1	Ba/F3 V617F tox 63, BaF3 parental 70, APP transl inh 94
CCCCCCN1C2=NCCCN2c2ccccc21	none (no result: APP transl inh)
CC(C)(C)c1ccc(-c2cc(N)n[nH]2)cc1	APP transl inh 61
COP(=O)(OC)C(NC(=O)Nc1ccccc1)c1ccccc1 (stereo unspecified)	none (no result: APP transl inh)
Cc1cc(C(=O)N/N=C/c2ccc(C)o2)c2ccccc2n1	APP transl inh 73
CC[C@H](C)C(=O)O[C@H]1C[C@@H](C)C=C2C=C[C@H](C)[C@H](CC[C@@H]3C[C@@H](O)CC(=O)O3)[C@H]21	none
CNc1cc(CSC)nc(SCc2ccc(Cl)cc2Cl)n1	none
CCNC(=O)C12CCC(C)(C(=O)O1)C2(C)C (stereo unspecified)	none
CCC/C(O)=C1\C(=O)CC(C)(C)CC1=Nc1ccc(OC)cc1OC	APP transl inh 86.4
COc1ccc(CNC(=O)c2ccc(S(=O)(=O)N3CCCC3)cc2)cc1OC	APP transl inh 52
O=c1c2ccccc2nnn1Cc1ccc2ccccc2c1	BaF3 parental 89
C=CCOC(=O)c1[nH]c2c(c1C)C(=O)CC(c1cc(OC)c(OC)c(OC)c1)C2 (stereo unspecified)	Ba/F3 V617F tox 40.5, BaF3 parental 44.0
CCN(CC)S(=O)(=O)c1ccc(N2CCN(CCOc3ccc(OC)cc3)CC2)nc1	none (no result: Ba/F3 V617F tox, BaF3 parental, APP transl inh)
O=c1c2ccccc2[nH]c(=S)n1CCCN1CCN(c2ccccc2F)CC1	none (no result: Ba/F3 V617F tox, BaF3 parental, APP transl inh)
CCCC(=O)N1CCN(c2ccc(NC(=O)c3ccc(Br)o3)cc2)CC1	none
O=C(Cn1cnc2ccccc2c1=O)N1CCOCC1	APP transl inh 50
COc1ccc(C2CC(c3ccccc3)=NN2C(=O)CN2N=NC3C(=O)N(c4cccc(F)c4)C(=O)C32)cc1 (stereo unspecified)	none
COC(=O)CN1C(=O)N/C(=C/c2cc(OC)c(OC)cc2C)C1=O	BaF3 parental 90
O=C(NNC(=S)NC1CCCCC1)c1ccccc1Br	none (no result: Ba/F3 V617F tox, BaF3 parental, APP transl inh)
O=C(Nc1ccc(CN2CCCCC2)cc1)Nc1ccccc1Cl	BaF3 parental 59
COc1ccc(C2=NS(=O)(=O)N(C)C(C(=O)Nc3ccc4c(c3)OCO4)=C2)cc1OC	none (no result: Ba/F3 V617F tox, BaF3 parental, APP transl inh)
Cc1cc(N/N=C/c2ccc(O)cc2O)nc(-c2ccccc2O)n1	APP transl inh 56.2

Screening data (PubChem)
